# Results from PubChem BioAssay (Tox21).
# “And” between values parts separate entries of the source, which are not always exact repeats. Identical values can stand only once. A number with no mark means an inactive call. Records with an inconclusive call do not appear. A call without a number means that no potency is given here. The source made the active and inactive calls. Unless noted, calls come from the whole dose curve; as a rule, active = well fitted curve in the direction sought with a large enough effect in the repeat runs; inconclusive = weak or mixed curves; inactive = no such curve, though single readings can be large; an effect the other way counts as inactive or inconclusive.
# Legend:
# [1] = qHTS assay for small molecule agonists of the p53 signaling pathway - cell viability (AID 651633; calls by dose curve;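 note: p53RE-bla HCT reporter cells with a stable beta-lactamase p53 reporter; series mostly up to about 83 µM; nearly all actives have a fitted effect of over 30% in size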)
# Procedure, shortened: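 p53RE-bla cells, seeded at 4,000 per well and rested 5 h at 37 C/5% CO2, received compounds in DMSO for 16 h at 37 C. CellTiter-Glo was then added, and luminescence was read after 30 min at room temperature to gauge cytotoxicity.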
# [2] = qHTS assay for small molecules that induce genotoxicity in human embryonic kidney cells expressing luciferase-tagged ATAD5 - cell viability (AID 651634; calls by dose curve; note: nearly all actives have a fitted effect of over 25% in size; note: potency is the fitted concentration of half-maximal effect)
# Procedure, shortened: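 HEK293T cells expressing luciferase-tagged ATAD5 were exposed to compound or DMSO for 15.5 hr at 37C, 5% CO2. Viability was then read as live-cell protease activity by CellTiter-Fluor fluorescence after 30 min at 37C.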
# [3] = qHTS assay for small molecule disruptors of the mitochondrial membrane potential (AID 720635); note: potency is the fitted concentration of half-maximal effect
# Procedure, shortened: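 HepG2 cells (2,000/well) attached overnight at 37C, then took compound for 1 hr at 37C, 5% CO2. Mito-MPS dye was added for 30 min; fluorescence was read at 490/535 nm (monomers) and 540/590 nm (aggregates).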
# [4] = qHTS assay to test for compound auto fluorescence at 590 nm (red) in HepG2 cells (AID 720674)
# Procedure, shortened: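 Intrinsic compound fluorescence in the red window (Ex/Em 540/590 nm) is measured in attached HepG2 cells exposed for 1 hr, DMSO vehicle as baseline, benchmarked to Rose Bengal sodium.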
# [5] = qHTS assay to test for compound auto fluorescence at 535 nm (green) in HepG2 cells (AID 720675)
# [6] = qHTS assay to test for compound auto fluorescence at 460 nm (blue) in HEK293 cells (AID 720678)
# Procedure, shortened: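 Blue-channel (Ex/Em 405/460 nm) intensity measured in HEK293 cultures after overnight compound exposure at 37C; signal expressed relative to triamterene. Cells plated 2,000 per well in 10% dialyzed FBS medium and allowed 4-5 hr to attach.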
# [7] = qHTS assay to test for compound auto fluorescence at 590 nm (red) in HEK293 cells (AID 720679)
# Procedure, shortened: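 Red-channel autofluorescence (Ex/Em 540/590 nm; Rose Bengal sodium reference) was measured after overnight 37C, 5% CO2 exposure of attached HEK293 cells, 2,000 per well in medium with 10% dialyzed FBS.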
# [8] = qHTS assay for small molecules that induce genotoxicity in human embryonic kidney cells expressing luciferase-tagged ATAD5 (AID 651632); note: nearly all actives have a fitted effect of over 15% in size
# Procedure, shortened: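 HEK293T cells carrying a luciferase reporter tagged to ATAD5 were exposed to compound or DMSO vehicle for 16 hr at 37C, 5% CO2. Amplite was added, and after 30 min at room temperature luciferase activity was read as a marker of ATAD5 induction.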
# [9] = qHTS assay for small molecule disruptors of the mitochondrial membrane potential - cell viability (AID 720634; calls by dose curve;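 note: human HepG2 liver cancer cells; series mostly up to about 83 µM; nearly all actives have a fitted effect of over 20% in size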)
# Procedure, shortened: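 HepG2 cells seeded overnight at 37 C, then exposed to compound or DMSO for 1 hr at 37 C, 5% CO2. m-MPI dye added, then CellTiter-Glo for 30 min at room temperature; viability read as ATP luminescence.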
structure (smiles),measurement,setting,value
C[N+]12CCC(CC1)C(OC(=O)C(O)(c1ccccc1)c1ccccc1)C2 (centres undefined),Potency,[1],inactive
same,Potency,[2],inactive
same,Potency,[3],inactive
same,"fluorescence, relative to Rose Bengal",[4],0.0225% [at 18.6 µM]
same,"fluorescence, % of fluorescein control",[5],-0.0019% [at 18.6 µM]
same,"fluorescence, % of triamterene",[6],0.0716% [at 18.6 µM]
same,"fluorescence, % of fluorescent control",[7],-0.175% [at 18.6 µM]
CC(=O)O[C@@]12CO[C@@H]1C[C@H](O)[C@@]1(C)C(=O)[C@H](O)C3=C(C)[C@@H](OC(=O)[C@H](O)[C@@H](NC(=O)OC(C)(C)C)c4ccccc4)C[C@@](O)([C@@H](OC(=O)c4ccccc4)[C@H]21)C3(C)C,Potency,[1],inactive
same,Potency,[2],11.9 nM (active) and 8.4 nM (active)
same,outcome,[4],inactive
same,outcome,[5],inactive
same,outcome,[6],inactive
same,outcome,[7],inactive
Cc1ncc([C@@H](CCCCCCc2ccc3c(n2)NCCC3)CC(=O)O)cn1,Potency,[8],inactive
same,Potency,[2],27.3 nM (active)
same,outcome,[4],inactive
same,outcome,[5],inactive
same,outcome,[7],inactive
CC(C)(N)C#N,Potency,[1],inactive
same,Potency,[2],inactive
same,outcome,[9],inactive
same,outcome,[4],inactive
same,outcome,[5],inactive
same,outcome,[6],inactive
same,outcome,[7],inactive
CC(=O)Nc1ccc(OCC(O)CNC(C)C)cc1 (centres undefined),Potency,[1],inactive
same,Potency,[2],inactive
same,outcome,[9],inactive
same,outcome,[4],inactive
same,outcome,[5],inactive
same,outcome,[6],inactive
same,outcome,[7],inactive
CC[N+](CC)(CC)CCOc1cccc(OCC[N+](CC)(CC)CC)c1OCC[N+](CC)(CC)CC,Potency,[1],inactive
same,Potency,[2],inactive
same,outcome,[4],inactive
same,outcome,[6],inactive
same,outcome,[7],inactive
CCCCCCCCCC[N+](C)(C)[O-],Potency,[8],inactive
same,Potency,[2],inactive
same,outcome,[4],inactive
same,outcome,[5],inactive
same,outcome,[6],inactive
same,outcome,[7],inactive
CC1=NN(c2cccc(S(=O)(=O)O)c2)C(=O)C1,Potency,[8],inactive
same,Potency,[2],inactive
same,outcome,[4],inactive
same,outcome,[5],inactive
same,outcome,[6],inactive
same,outcome,[7],inactive
[Ca+2],Potency,[8],inactive
same,Potency,[2],inactive
same,outcome,[4],inactive
same,outcome,[5],inactive
same,outcome,[6],inactive
same,outcome,[7],inactive
CCOc1ccc2nc(S(N)(=O)=O)sc2c1,Potency,[2],inactive
same,outcome,[9],inactive
same,outcome,[6],inactive
same,outcome,[7],inactive
CO[Si](C)(OC)c1ccccc1,Potency,[2],inactive
same,outcome,[4],inactive
same,outcome,[6],inactive
same,outcome,[7],inactive
NC(=O)Cc1cccc2ccccc12,Potency,[1],inactive
same,Potency,[2],inactive
same,outcome,[9],inactive
same,outcome,[4],inactive
same,outcome,[5],inactive
same,outcome,[6],inactive
same,outcome,[7],inactive
C=CN1CCCCCC1=O,Potency,[8],inactive
same,Potency,[2],inactive
same,Potency,[3],inactive
same,outcome,[4],inactive
same,outcome,[5],inactive
same,outcome,[6],inactive
same,outcome,[7],inactive
CC(C)c1ccc2ncccc2c1,Potency,[2],inactive
same,outcome,[9],inactive
same,outcome,[4],inactive
same,outcome,[5],inactive
same,outcome,[7],inactive
CC[N+](C)(CC)CCOC(=O)C1c2ccccc2Oc2ccccc21,Potency,[2],inactive
same,outcome,[9],inactive
same,Potency,[3],inactive
same,outcome,[5],inactive
same,outcome,[7],inactive
CCCCc1nc(Cl)c(CO)n1Cc1ccc(-c2ccccc2-c2nn[nH]n2)cc1,Potency,[1],inactive
same,Potency,[2],inactive
same,outcome,[9],inactive
same,outcome,[4],inactive
same,outcome,[7],inactive
CC[N+](CC)(CC(=O)Nc1c(C)cccc1C)Cc1ccccc1 (tested in a mixture with another compound),Potency,[1],inactive
same,Potency,[2],inactive
same,outcome,[9],inactive
same,outcome,[4],inactive
same,outcome,[5],inactive
same,outcome,[6],inactive
same,outcome,[7],inactive
CC1OC1C1CCC2(C)OC2C1 (centres undefined),Potency,[1],inactive
same,Potency,[2],inactive
same,outcome,[9],inactive
same,outcome,[4],inactive
same,outcome,[5],inactive
same,outcome,[6],inactive
same,outcome,[7],inactive
CC(C)(C)C(=O)Oc1ccc(S(=O)(=O)Nc2ccccc2C(=O)NCC(=O)O)cc1,Potency,[1],inactive
same,Potency,[2],inactive
same,Potency,[3],inactive
same,outcome,[4],inactive
same,outcome,[5],inactive
same,outcome,[7],inactive
CC(C)(C)c1ccc(-c2ccc(C(C)(C)C)cc2)cc1,Potency,[8],inactive
same,Potency,[2],inactive
same,outcome,[9],inactive
same,outcome,[4],inactive
same,outcome,[5],inactive
same,outcome,[7],inactive
C[C@H]1[C@H](NC(=O)/C(=N/OC(C)(C)C(=O)O)c2csc(N)n2)C(=O)N1S(=O)(=O)O (stereo in doubt),Potency,[1],inactive
same,Potency,[2],inactive
same,outcome,[9],inactive
same,Potency,[3],inactive
same,"fluorescence, relative to Rose Bengal",[4],-0.264% [at 18.6 µM]
same,"fluorescence, % of fluorescein control",[5],-0.201% [at 18.6 µM]
same,"fluorescence, % of triamterene",[6],0.218% [at 18.6 µM]
same,"fluorescence, % of fluorescent control",[7],0.181% [at 18.6 µM]
CC(C)CC(C)(N)C#N (centres undefined),Potency,[1],inactive
same,Potency,[2],inactive
same,outcome,[4],inactive
same,outcome,[5],inactive
same,outcome,[6],inactive
same,outcome,[7],inactive
Cc1c(N)c(=O)n(-c2ccccc2)n1C,Potency,[2],inactive
same,outcome,[9],inactive
same,Potency,[3],inactive
same,"fluorescence, relative to Rose Bengal",[4],-0.0352% [at 18.6 µM]
same,"fluorescence, % of fluorescein control",[5],0.0089% [at 18.6 µM]
same,"fluorescence, % of triamterene",[6],0.0036% [at 18.6 µM]
same,"fluorescence, % of fluorescent control",[7],0.258% [at 18.6 µM]
CC(=O)NC(=O)c1ccccc1O,Potency,[1],inactive
same,Potency,[2],inactive
same,Potency,[3],inactive
same,outcome,[4],inactive
same,outcome,[5],inactive
same,outcome,[6],inactive
same,outcome,[7],inactive
C1CCC2=NCCCN2CC1,Potency,[1],inactive
same,Potency,[2],inactive
same,outcome,[9],inactive
same,Potency,[3],inactive
same,outcome,[4],inactive
same,outcome,[5],inactive
same,outcome,[7],inactive
O=C1c2ccccc2C(=O)c2cc(O)ccc21,Potency,[1],inactive
same,Potency,[2],inactive
same,Potency,[3],1940 nM (active)
same,outcome,[4],inactive
same,outcome,[5],inactive
same,outcome,[6],inactive
same,outcome,[7],inactive
COC(=O)C1=C(C)NC(C)=C(C(=O)OC(C)C)C1c1cccc2nonc12 (centres undefined),outcome,[9],inactive
same,"fluorescence, % of fluorescein control",[5],0.024% [at 18.6 µM]
same,"fluorescence, % of triamterene",[6],-0.009% [at 18.6 µM]
same,"fluorescence, % of fluorescent control",[7],0.0072% [at 18.6 µM]
